# Source: PubChem (several laboratories)
# NR2F2 inh – NR2F2 (human) inhibition, primary screen. HEK293T NGFI-A luciferase reporter, luminescence. P24468. inhibition, % at 8.6 µM. hit rate 0.7% among 370,000;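 active = inhibition above a per-plate cutoff, mean inhibition of test wells between control levels plus 3 SD, cut at about 38% in these data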;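 also: cells cotransfected with COUP-TFII expression vector driving the NGFI-A reporter; 0% = median of COUP-TF2 test wells and 100% = reporter-only cells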
# Target sequence (P24468 whole entry, looked up): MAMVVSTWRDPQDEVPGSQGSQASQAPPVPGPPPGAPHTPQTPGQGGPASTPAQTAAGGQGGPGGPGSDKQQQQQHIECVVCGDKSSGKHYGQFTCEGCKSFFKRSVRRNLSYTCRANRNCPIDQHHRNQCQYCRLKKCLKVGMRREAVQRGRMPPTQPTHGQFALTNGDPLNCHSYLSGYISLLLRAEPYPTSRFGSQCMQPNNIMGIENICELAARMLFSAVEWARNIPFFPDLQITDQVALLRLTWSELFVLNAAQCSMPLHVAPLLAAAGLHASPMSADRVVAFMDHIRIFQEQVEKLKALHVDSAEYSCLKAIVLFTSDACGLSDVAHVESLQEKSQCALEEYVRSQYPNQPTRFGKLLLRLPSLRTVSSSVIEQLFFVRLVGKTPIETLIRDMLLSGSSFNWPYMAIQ
# Gli-Sufu antag – blocks Gli-Sufu signaling in a luciferase reporter | Sufu-KO-LIGHT fibroblasts, Gli luciferase reporter luminescence | inhibition, % at 5 µM | hit rate 0.74% among 340,000 | AID 588413;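 active = inhibition above about 55%, limit read from the data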;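 also: 0% = DMSO-treated cells and 100% = wells with medium but no cells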
# aDG glyco act – alpha-DG glycosylation activation; hit rate 0.22% among 360,000; Pro5-aDG cells, alpha-DG glycosylation AlphaScreen (IIH6); 0% Pro5, 100% B10-LARGE cell signal; activation, % at 10 µM;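 active = activation of at least 8% versus controls, or a plate z-score of at least 8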;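 also: Pro5 are CHO cells carrying HIG-tagged alpha-DG that lacks glycosylation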
# HIV Env fusion – blocks HIV Env-driven cell-cell fusion. HeLa-JRFL Env/CEM21 cell fusion, luciferase. inhibition, % at 12.3 µM. hit rate 1.1% among 360,000;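 active = mean replicate inhibition score of at least 50 and every replicate individually at or above 50; inconclusive = only one of the two criteria met; inactive = mean below 50 and not all replicates reaching 50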;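 also: 0% = plate neutral controls and 100% = maraviroc near 300 nM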
# GalR3 antag – antagonists of human GalR3; O60755; HEK293 GalR3-CNG cAMP membrane potential fluorescence; galR3 body fused to GalR1 C-terminus; inhibition, % at 3 µM; hit rate 0.44% among 360,000; AID 651719;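 active = inhibition above the screen-wide average plus 3 SD, cut at about 13% in these data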;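 also: forskolin and galanin both at EC90 stimulate the cells; cAMP rise reported by CNG channel membrane potential dye signal; 0% = forskolin plus galanin with DMSO and 100% = forskolin alone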
# Target sequence (O60755 1-299 limits assumed): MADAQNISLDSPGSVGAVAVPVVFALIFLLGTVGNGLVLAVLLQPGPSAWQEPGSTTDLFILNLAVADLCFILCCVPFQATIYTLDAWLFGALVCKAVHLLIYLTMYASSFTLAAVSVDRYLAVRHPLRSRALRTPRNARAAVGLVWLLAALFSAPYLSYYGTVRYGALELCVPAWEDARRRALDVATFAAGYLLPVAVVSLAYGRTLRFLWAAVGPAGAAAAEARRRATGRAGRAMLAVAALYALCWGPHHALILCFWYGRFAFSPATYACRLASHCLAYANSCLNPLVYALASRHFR
# Gal4-VP16 ctr – counter-screen for COUP-TFII antagonists: inhibitors of VP16; shares compounds with NR2F2 inh; HEK293 Gal4-VP16 luciferase reporter, luminescence; inhibition, % at 8.5 µM; hit rate 25% among 2,500; AID 687007; in the data active = inhibition above about 13%
# NR2F2 inh conf – confirmation of human COUP-TFII (NR2F2) inhibitors; hit rate 45% among 2,500; AID 687008; inhibition, % at 8.5 µM; shares compounds with NR2F2 inh; HEK293 NGFI-A luciferase reporter, luminescence;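 active = mean inhibition over three repeats above a set limit taken from the earlier primary screen, cut at about 38% in these data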;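 also: 100% = cells given the luciferase reporter alone without the COUP-TF2 vector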
# * marks the source's active call; other numbers are inactive results; ? = inconclusive; / = not tested or not shown; [ ] = dose if it differs, or a comment. Rows were chosen to be rich in hits. Some 2.1% of all compounds tested hit in one or more screens of this group.
SMILES,NR2F2 inh,Gli-Sufu antag,aDG glyco act,HIV Env fusion,GalR3 antag,Gal4-VP16 ctr,NR2F2 inh conf
COc1ccc(CCNC(=O)c2c(N)[nH]c(C(=O)c3ccccc3)c2-c2ccc(N(C)C)cc2)cc1,43.6*,/,/,/,/,-19.9,3.1
O=C(c1cc(COc2ccc3ncccc3c2)on1)N1CCCCCC1,43.0*,48.2,1.4,11.5,41.5*,3.7,49.2*
O=C(Nc1nc(-c2ccc(S(=O)(=O)N3CCCCCC3)cc2)cs1)c1ccccc1,54.5*,24.6,0.0,51.7,-4.7,4.1,33.6
C[C@@H]1CN([C@H](C)CO)C(=O)c2cc(-c3ccccc3)cnc2O[C@H]1CN(C)Cc1ccc(C(=O)O)cc1,/,/,/,-52.5[16.7 µM],/,/,/
CC1(C)CC(=O)C=C(c2ccc(-c3cnc4ccccc4c3)cc2)C1=O,41.9*,/,0.8,-40.4,-5.0,-62.2,77.9*
Cc1ccc2nc(NC(=O)CSCC(=O)OCC(=O)c3ccc(Br)cc3)sc2c1,40.0*,26.2,-0.3,73.1*,-2.0,67.4*,48.8*
CCCCN(CCCNC(=O)c1ccc2c(c1)NC(=O)CN2C)c1ccccc1,44.5*,/,-0.1,2.7,-5.5,8.4,14.3
C[C@@H]1CN([C@@H](C)CO)C(=O)c2cc(C#CC3CC3)cnc2O[C@@H]1CN(C)Cc1ccccn1,/,/,/,18.7[16.7 µM],/,/,/
Cc1ccc(Cn2ccc(NC(=O)c3cc(C4CC4)on3)n2)cc1,39.0*,-10.9,0.3,-12.3,-1.1,-6.8,-8.6
CO[C@@H]1CN(C)C(=O)c2ccc(NS(C)(=O)=O)cc2OC[C@@H](C)N(CC2CCOCC2)C[C@@H]1C,/,/,/,4.8[16.7 µM],/,/,/
Cc1ccc(Cn2nnc3c(=O)n(Cc4cccc(C)c4)cnc32)cc1,7.0,12.1,0.1,/,-6.4,/,/
O=C(c1ccc(S(=O)(=O)c2cccc(Cl)c2)c([N+](=O)[O-])c1)N1CCN(c2ccccn2)CC1,45.3*,18.3,5.5,23.8,0.2,21.4*,8.6
S=C(NCC1CCCO1)N1CCN(c2nc(-c3ccc(Cl)cc3)cs2)CC1 (configuration not stated),59.4*,30.6,3.4,57.4*,1.7,-1.3,28.2
COc1ccccc1C#Cc1cnc2c(c1)C(=O)N([C@@H](C)CO)C[C@H](C)[C@@H](CN(C)C(=O)c1ccc3c(c1)OCO3)O2,/,/,/,3.7[16.7 µM],/,/,/
C[C@@H]1CCCCO[C@H](CN(C)Cc2ccc(C(F)(F)F)cc2)[C@H](C)CN([C@H](C)CO)C(=O)c2cc(NS(=O)(=O)c3ccc(F)cc3)ccc2O1,/,/,/,25.7[16.7 µM],/,/,/
COc1cccc(C(=O)Nc2ccc3c(c2)C(=O)N(C)[C@H]2CC[C@H](CC(=O)NCCCN4CCOCC4)O[C@@H]2CO3)c1,/,/,/,11.7[16.7 µM],/,/,/
C[C@H]1CN([C@@H](C)CO)C(=O)c2cccc(NS(=O)(=O)c3cn(C)cn3)c2O[C@H]1CN(C)Cc1ccccc1,/,/,/,2.8[16.7 µM],/,/,/
C[C@@H]1CCCCO[C@@H](CN(C)Cc2ccc(Cl)c(Cl)c2)[C@@H](C)CN([C@H](C)CO)C(=O)c2cc(NC(=O)NC3CCCCC3)ccc2O1,/,/,/,5.8[16.7 µM],/,/,/
CC(=O)N1c2ccc(S(=O)(=O)N3CCC(C(=O)N4CCN(c5cc(Cl)ccc5C)CC4)CC3)cc2CC1C (configuration not stated),43.2*,43.0,1.7,9.7,-5.8,4.8,18.9
COC(=O)C1=C(C)N(Cc2ccccc2C(F)(F)F)C(=NCc2cc(OC)c(OC)c(OC)c2)NC1c1ccccc1C(F)(F)F (configuration not stated),3.6,/,/,-63.9,-8.3,/,/
COc1ccc(C(=O)Nc2ccc(Cl)c(S(=O)(=O)N3CCOCC3)c2)cc1,58.6*,-2.8,0.2,?,-5.2,-6.2,25.2
CCCn1nc(C(=O)Nc2ccc3nc(N4CCOCC4)sc3c2)ccc1=O,43.2*,46.5,1.7,85.3*,-6.0,9.9,36.3
O=C(CCCN1C(=O)/C(=C/c2ccccc2Cl)SC1=S)NCCCN1CCOCC1,62.8*,10.4,0.7,23.3,1.5,9.9,15.1
Cc1cccc(C)c1OCc1cc(C(=O)N(Cc2c(C)nn(C)c2C)C2CC2)no1,50.8*,43.9,3.2,16.8,-10.1,-0.4,32.3
CCOC(=O)Cn1nnnc1CN(Cc1cccs1)Cc1cc2cc(C)ccc2[nH]c1=O,-0.9,2.0,0.0,31.2,-4.9,/,/
SMILES,NR2F2 inh,Gli-Sufu antag,aDG glyco act,HIV Env fusion,GalR3 antag,Gal4-VP16 ctr,NR2F2 inh conf
O=C(Nc1ccc(-c2nc3ccccc3s2)cc1)c1cc(-n2cnnc2)ccc1Cl,70.3*,18.1,0.4,/,-8.7,-16.5,52.4*
CCCC#Cc1cnc2c(c1)C(=O)N([C@H](C)CO)C[C@H](C)[C@H](CN(C)C(=O)Nc1cccc(F)c1)O2,/,/,/,3.3[16.7 µM],/,/,/
O=C(Nc1nc2cc3c(cc2s1)OCCO3)c1cccs1,42.4*,-100.8,0.8,-158.7,0.5,-119.9,-107.0
Cc1ccccc1CN1CCCCC(NC(=O)c2ccc(COc3ccccc3)cc2)C1=O (configuration not stated),67.8*,/,/,/,/,1.0,49.2*
CCCOc1ccc(C(=O)OCC(=O)NCCc2ccc(OCC)c(OCC)c2)cc1OC,3.2,6.1,-0.1,-9.7,0.4,/,/
O=C1/C(=C\c2ccc(Cl)c(Cl)c2)CN(C(=O)CCN2CCOCC2)C/C1=C/c1ccc(Cl)c(Cl)c1,85.1*,10.3,-0.5,/,-2.8,91.9*,106.3*
CN1CCN(C(=O)C[C@@H]2C[C@@H]3c4cc(NC(=O)Nc5ccccc5F)ccc4O[C@@H]3[C@@H](CO)O2)CC1,/,/,/,-2.8[16.7 µM],/,/,/
Cc1cc(NNC(=O)c2cccc(C(F)(F)F)c2)nc2c1c(C)nn2C,49.5*,25.1,3.1,16.3,-8.9,-1.6,43.4*
Cc1ccc(S(=O)(=O)N(C)C[C@H]2Oc3c(NC(=O)c4ccncc4)cccc3C(=O)N([C@H](C)CO)C[C@@H]2C)cc1,/,/,/,-25.3[16.7 µM],/,/,/
CNC[C@@H]1Oc2c(NC(=O)C3CC3)cccc2C(=O)N([C@H](C)CO)C[C@H]1C,/,/,/,-17.3[16.7 µM],/,/,/
Cc1cccc([C@@H]2[C@@H]3C(=O)N(Cc4ccccc4)C(=O)[C@@H]3[C@]3(Cc4ccccc4)C(=O)N(c4ccccc4)C(=O)N23)c1,-7.9,37.8,0.0,-63.6,-8.9,/,/
Cc1ccc(C(=O)N2c3ccccc3N(Cc3ccccc3)C(=O)C2(C)C)cc1,51.1*,18.1,0.1,/,-1.1,-1.2,46.6*
O=C(Nc1ccccc1F)N[C@H]1CC[C@H](CCNC(=O)C2CCCC2)O[C@@H]1CO,/,/,/,-6.0[16.7 µM],/,/,/
O=C1/C(=C/c2cccnc2)CCc2c1[nH]c1ccccc21,15.1,-21.6,0.3,-91.9,-2.0,/,/
CCc1ccc(/C=C2/SC(=S)N(CCC(=O)NCCCN3CCOCC3)C2=O)cc1,-0.6,7.7,0.5,10.1,-1.1,/,/
CS(=O)(=O)N1CCc2cc(-c3csc(NC(=O)Cc4cccs4)n3)ccc21,66.4*,7.8,0.0,76.1*,-7.8,-4.0,35.0
Cn1c(=O)c2c(nc(SCC(=O)NCc3ccc4c(c3)OCO4)n2Cc2ccccc2)n(C)c1=O,-10.8,-10.4,0.5,/,1.1,/,/
